Rows were chosen to be rich in hits. Some 2.7% of all compounds tested hit in one or more screens of this group.
NadD inh = inhibitors of S. aureus NadD, primary screen, biochemical, colorimetric, uHTS; AID 602399, 2012; inhibition, % at 20 µM; 360,000 tested, 0.78% active; Nicotinate-nucleotide adenylyltransferase NadD (Staphylococcus aureus N315); purified NadD enzyme, colorimetric absorbance read-out; in the data active = inhibition above about 26%
TAG inh = inhibitors of triacylglycerol accumulation, primary screen, cell-based, uHTS, fluorescence, H9c2 | H9c2 cells, Nile Red lipid (TAG) fluorescence; cells loaded with 200 µM oleic acid | AID 651582, 2012 | inhibition, % at 12.5 µM | 230,000 tested, 0.66% active;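 active = pattern-corrected inhibition of lipid staining of at least 50% with the nuclear-stain viability signal not falling by more than 50%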;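 also: 0% = DMSO wells and 100% = triacsin C control wells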
MPTP block = mitochondrial permeability transition pore inhibitors, primary screen, biochemical, isolated mouse mitochondria, absorbance. 360,000 tested, 1.4% active. Ca2+ swelling absorbance, 30 min. inhibition, % at 10 µM;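 active = inhibition of 50% or more, scaled per plate between neutral and stimulator controls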;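 also: 0% = DMSO wells given calcium and 100% = 1 mM EGTA wells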
aDG glyco act = activators of alpha-DG glycosylation, primary screen, uHTS, Pro5-aDG cells, AlphaScreen | alpha-DG glycosylation AlphaScreen (IIH6); 0% Pro5, 100% B10-LARGE cell signal | activation, % at 10 µM | 360,000 tested, 0.22% active;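 active = activation of at least 8% versus controls, or a plate z-score of at least 8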;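 also: Pro5 are CHO cells carrying HIG-tagged alpha-DG that lacks glycosylation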
The depositor's hits bear a star; . = not tested or not shown; ! = not confirmed by another sample.

SMILES	NadD inh	TAG inh	MPTP block	aDG glyco act
CC(=O)OCC(O)C1(O)CCC2C3CCC4=CC(=O)CCC4(C)C3C(O)CC21C (configuration not stated)	0.4	.	-1.2	-0.4
O=C1C(=O)c2cccnc2-c2ncccc21	39.7*	.	-0.7	-0.3
COC(=O)Nc1nc(-c2ccccc2)c(C(=O)c2ccccc2)s1	-4.4	65.0*	-0.5	-0.4
CCN(CC(=O)Nc1ccccc1OC)C(=O)CSCc1ccc(C)cc1	-1.7	7.2	-1.0	-0.1
Cc1cc(OCC(=O)N2CCC(O)CC2)c2c(C)cc(=O)oc2c1	0.0	.	-1.0	0.0
Cc1ccc(NC(=O)CN(C)C(=O)Cn2ccsc2=N)cc1	-4.6	2.3	-0.6	0.3
Cc1ccc([N+](=O)[O-])cc1-c1[nH]c(-c2ccc(O)c(O)c2)nc1-c1ccccc1	30.5*	.	20.5	0.0
C#CCOCCOCCOCCNc1nc(N2CCN(C(=O)CCCCCCCCCCNC(=O)Cn3cc(CCCCCN)nn3)CC2)nc(N2CCN(C(=O)CCCCCCCCCCNC(=O)[C@H]([C@@H](C)CC)n3cc(CCCCN=C(N)N)nn3)CC2)n1	43.3*	-2.9	-13.1	0.3
CCOc1ccccc1CN1[C@@H](c2ccc(OC)cc2)CC(C(=O)OC)(C(=O)OC)[C@H]1c1ccccc1	.	.	2.6	0.1
O=C1CCCC2=C1C(c1cccc(O)c1)C1=C(N2)c2ccccc2C1=O (configuration not stated)	-3.9	2.4	2.9	-0.3
COCCn1c(C)cc(/C=N/NC(=O)c2cc3ccccc3cc2O)c1C	35.5*	-6.5	2.9	0.1
O=C(/C=C1\NC2(CCCC2)Cc2ccccc21)C(=O)N/N=C/c1ccc(O)c(O)c1	37.8*	.	-4.8	-0.3
COc1ccc(C(O)c2nc(-c3cccc(NC(C)=O)c3)cs2)cc1 (configuration not stated)	-1.0	4.6	0.4	-0.1
Cc1cc(Cl)ccc1NC(=S)NCCCO	6.7	2.7	-1.0	-0.2
Oc1c(Cl)cc(Cl)cc1/C=N/Nc1ncc(Br)cn1	24.5	8.4	-1.3	-0.2
CC(=O)c1c(C)oc2c1C(=O)c1ccccc1C2=O	-4.0	.	6.4	9.8*
O=C(/C=C/[C@H]1O[C@@H](n2cnc3c(NC(=O)c4ccccc4)ncnc32)[C@H](O)[C@@H]1O)NCC1CCCCC1	-2.8	.	0.6	0.2
CN1CCN(c2cc(-c3cc(O)c4ncccc4c3)ccn2)CC1	4.7	76.6*	-0.8	-0.3
Oc1cc(-c2cccnc2)cc2cccnc12	11.4	56.3*	-1.6	-0.2
CSc1nc(N)nc2c1ncn2CC(=O)NCCCN1CCCC1=O	-6.0	-5.1	-0.4	0.0
Cc1ccc(S(=O)(=O)N2CCCCC2)cc1NS(=O)(=O)c1ccccc1F	0.0	-0.3	0.5	-0.2
CCC[C@@H](CNC)NC[C@H](Cc1ccccc1)NCCCCc1ccccc1	-4.6	130.6*	7.6	-0.5
O=C1NC(=S)NC1=Cc1ccc(Cl)cc1Cl	-4.1	4.0	1.5	0.0
CCN(C1CCCCC1)S(=O)(=O)c1ccc(S(=O)(=O)NCCc2ccncc2)cc1	-6.2	.	-0.5	0.1
O=C1c2ccccc2C(=O)c2c1oc(C(F)(F)F)c2C(=O)c1ccccc1	-4.9	32.5	0.7	8.8*
SMILES	NadD inh	TAG inh	MPTP block	aDG glyco act
O=C(COC(=O)c1ccc(Cl)c(S(=O)(=O)N2CCCCC2)c1)NC1CCCCC1	-2.0	0.3	0.3	-0.1
O=C(Nc1cccc(C(F)(F)F)c1)Nc1nnc([C@H]2C[C@H](O)[C@@H](CO)O2)s1	-0.9	1.5	-0.8	-0.2
Cn1c(O)c(/C=N/NC(=O)c2cc3ccccc3cc2O)c2ccccc21	31.5*	.	7.9	0.3
C[C@@]12C(=O)Nc3cc(Cl)ccc3C(=O)N1[C@H]1c3cc(Br)ccc3OC[C@@H]1[C@@H]2c1ccccc1	10.0	53.3*	0.2	0.0
Cc1cc(O)c(/C=N/Nc2ccc(Cl)cc2)c(=O)o1	1.3	1.6	-0.2	6.5*
COc1cccc(OCc2cc(C3Nc4ccccc4C(=O)N3Cc3ccco3)ccc2OC)c1 (configuration not stated)	30.5*	-4.5	1.7	0.8
O=C(CCN1C(=O)S/C(=C\c2ccccc2)C1=O)Nc1ccc(S(=O)(=O)Nc2nccs2)cc1	28.8	15.6	3.2	-0.3
